The source of these data is PubChem BioAssay (NCI).

The panel holds about 83,000 compounds, 20% with a hit somewhere; the sample as a whole holds those more often.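 Compound tested at a single concentration for 48 hours in 96-well plates; a percent growth value below 10 was scored as active.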 Calls of active or inactive are those of the source.

The subject of this experiment is COLO 205 colon. The experiment is described as follows: NCI-60 one-dose screen, 48 h (100 = growth as untreated, 0 = no growth, -100 = all killed). Particulars: 10 µM unless noted. Here is the method:
Cells are grown in 96 well plates and exposed to the test compound for 48 hours. Compounds are tested at a single concentration, which is 10^-5 M for most compounds. The reported endpoint is percent growth (GI% or GIPRCNT), where numbers from 0 - 100% represent growth inhibition, and numbers from -100% - 0 represent cell death. For example, a value of 40 represents 60% growth inhibition. A value of 0 means no net growth occurred over the course of the experiment. A value of -40 indicates 40% of cells at the beginning of the experiment died by the end of the experiment. A value of -100 means all cells are dead at the end of the experiment.
NCI-60 Human Tumor Cell Lines Screen was performed using the standard one-dose NCI protocol, which is described in more detail at https://dtp.cancer.gov/discovery_development/nci-60/default.htm.
Compounds with GIPRCNT values below 10 were considered active. Activity score was based on GIPRCNT using the following formula: […]
Score is 0 for GIPRCNT values of 100 or above, 50 for GIPRCNT values of 0, and 100 for GIPRCNT values of -100.
Regarding `Nc1ncc(-c2ccc3ncnc(N4CCc5cc(F)c(Cl)cc54)c3c2)cn1`, the growth is 39.9% (inactive).

As to `COc1cc2nc(Cl)nc(Nc3cccc(C4=Nc5c(N)nc(N)nc5NC(c5ccc(Br)cc5)C4)c3)c2cc1OC` (stereo not given), the growth was 66.3% (inactive).

Take `CC1=NC2=NC(=O)/C(=C3/N=C(C)C=C(c4ccccc4)N3N)NN2C(c2ccccc2)=C1`: the growth is 114% (inactive).

Turning to `O=C1/C(=C/C=C/c2ccco2)SC(=S)N1c1ccccc1`, the growth is 83.2% (inactive).

As to `O=C(CSc1nnc(-c2ccc3nc(-c4ccccc4)[nH]c3c2)o1)Nc1ccc(C(=O)/C=C/c2ccccc2)cc1`, the growth is 110% (inactive).

On to `N=c1c2cc(-c3ccccc3)oc2ncn1/N=C/c1ccc(Br)cc1`, for which the growth was 98.9% (inactive).

On to `Cc1occc1-c1nc2s/c(=C/c3ccc(-c4cc(C(F)(F)F)ccc4Cl)o3)c(=O)n2n1`, for which the growth is 112% (inactive).

As for `O=C1Nc2ccccc2/C1=C/c1ccc(CO)n1-c1ccc(Cl)cc1`, the growth was 71.8% (inactive).

Consider `Cc1ccc(NC(=O)c2ccc(CN3CCOCC3)c(C(F)(F)F)c2)cc1Oc1ccc(-c2[nH]nc3ncnc(N)c23)cc1`, for which the growth was 18.8% (inactive).

Turning to `CCO/C=N/C1=C(C#N)C(c2ccc(OC)cc2)c2sc3c(C)cccc3c2O1` (stereo not given), the growth was 16.1% (inactive).

Turning to `Cc1ccc(-n2c(/C=C3\C(=O)Nc4ccccc43)ccc2CO)cc1`, the growth is 91.5% (inactive).

Take `CN1CCN(Cc2ccc(NC(=O)c3cncc(C#Cc4cnc5ccc(OCC(C)(C)O)nn45)c3)cc2C(F)(F)F)CC1`: the growth is -70% (active).

For `CN1CCC(n2cc(Nc3ncc4c(=O)n(-c5c(Cl)cccc5Cl)cc(Br)c4n3)cn2)CC1`, the growth is 22.5% (inactive).

As for `Nc1nc(-c2cccc([N+](=O)[O-])c2)c(N=Nc2ccccc2)s1`, the growth is 63.1% (inactive).

In the case of `COC(=O)/C=C/c1c(C2(C)NC(=O)c3ccccc3N2)c(=O)oc2ccc(Cl)cc12` (stereo not given), the growth was 117% (inactive).

For `O=C(CCC(=O)N1CCOCC1)OCCCCCCSc1ccc([N+](=O)[O-])c2nonc12`, the growth is -56.7% (active).

Turning to `CS(=O)(=O)c1ccc(-n2cc(/C=N/O)c(-c3ccccc3)n2)cc1`, the growth was 101% (inactive).

Turning to `COc1cc2nc(Cl)nc(Nc3cccc(C4=Nc5c(N)nc(N)nc5NC(c5ccc6c(c5)OCO6)C4)c3)c2cc1OC` (stereo not given), the growth was 89.1% (inactive).

On to `O=C(CN1CCN(c2cc(=O)n(-c3ccccc3)c3ccccc23)CC1)Nc1nc(-c2ccccc2)cs1`, for which the growth is 60.1% (inactive).

Regarding `O=C(NNc1nc2cc(F)ccc2n2cccc12)c1ccncn1`, the growth is 10.3% (inactive).

Turning to `C=CCn1c(SCC(=O)Nc2ccc(C(=O)/C=C/c3cc(OC)c(OC)c(OC)c3)cc2)nnc1-c1c[nH]c2ccccc12`, the growth is 73.1% (inactive).

For the molecule `CCC1=Cc2cc(OC)ccc2OC12C=Cc1cc(OC)ccc1O2` (stereo not given), the growth was -6.28% (active).

Regarding `COc1cc(-c2nn(C(C)(C)C)cc2-c2ccnc(NCCCNS(=O)(=O)c3ccccc3)n2)ccc1Cl`, the growth was 101% (inactive).

Take `NC(N)=Nc1ccc(Oc2cccc(Nc3ccc(Cl)c(C(F)(F)F)c3)c2)cc1`: the growth was -4.28% (active).

As for `COc1ccc(N2CCN(C3=C(Cl)C(=O)C(C)=C(C)C3=O)CC2)cc1`, the growth is 125% (inactive).

Consider `C=CCn1c(SCC(=O)Nc2ccc(C(=O)/C=C/c3ccc(C)cc3)cc2)nnc1-c1c[nH]c2ccccc12`, for which the growth is 112% (inactive).

`COC(=O)c1ccc(NC2=C/C(=N/S(=O)(=O)c3ccc(C(=O)O)cc3)c3ccccc3C2=O)cc1`: the growth was 115% (inactive).

On to `NC(=O)c1cccc(C#CCNC[C@H]2C[C@@H](n3ccc4c(Cl)ncnc43)[C@H](O)[C@@H]2O)c1`, for which the growth is 116% (inactive).

On to `C=C(C)[C@@H]1CC[C@]2(C(=O)NCCCCCN(CCC#N)CCC#N)CC[C@]3(C)[C@H](CC[C@@H]4[C@@]5(C)CCC(=O)C(C)(C)[C@@H]5CC[C@]43C)[C@@H]12`, for which the growth is 111% (inactive).

With `COc1cc(-c2nnc(SCc3ccc(O)c4ncccc34)n2-c2ccccc2)cc(OC)c1OC`, the growth was 10.1% (inactive).

With `CCN1CCN(Cc2cn(-c3ccc(S(N)(=O)=O)cc3)nn2)CC1`, the growth was 109% (inactive).

With `Cc1ccc(-c2cc3nc(C(Cl)Cl)nc(C)n3n2)cc1`, the growth is 115% (inactive).

With `c1cc(-c2nc3ccc4[nH]ncc4c3c3c2CCCC3)[nH]n1`, the growth was 54.1% (inactive).

On to `Cc1cc(S(=O)(=O)N(C)C)cc(NCC(=O)NC(=O)NCC(C)C)c1C`, for which the growth was 109% (inactive).

Take `C=C1CC[C@@H]2[C@]3(C)COC(c4ccccc4)O[C@@H]3CC[C@@]2(C)[C@@H]1C/C=C1/C(=O)OC[C@H]1O` (stereo not given in full): the growth is 108% (inactive).

As for `COc1ccc(/C=C/C(=O)c2cccc(NC(=O)CSc3nc4ccccc4c(=O)n3-c3ccccc3)c2)cc1OC`, the growth is 123% (inactive).

`O=C1CCCc2nc(Nc3ccc(S(=O)(=O)Nc4ccc([N+](=O)[O-])cc4)cc3)ncc21`: the growth is 121% (inactive).

As for `COc1cc2nc(Cl)nc(Nc3cccc(C4=Nc5c(N)nc(N)nc5NC(c5ccccc5)C4)c3)c2cc1OC` (stereo not given), the growth was 99.8% (inactive).

For `O=C(NNc1nc2cc(F)ccc2n2c(CO)ccc12)c1cnccn1`, the growth is 8.65% (active).

As to `CCNC(=O)N1CCc2cc(OC)c(OCCc3ccc(OC)cc3)cc2C1c1ccc(OC)cc1C` (stereo not given), the growth is 27.6% (inactive).
